# Bioassay records: PubChem, National Center for Advancing Translational Sciences (NCATS)
# DT40 TDP1 CPT = growth inhibition of DT40 Tdp1-/-;hTDP1 cells with camptothecin (screen for TDP1 inhibitors). Potency, µM (top dose mostly 46.2 µM), inactives show at the top dose activity change, negative = growth inhibition, hits mostly inhibitors. 420,000 compounds, 12% hits. chicken DT40 Tdp1-/-;hTDP1 cells + 20 nM CPT, ATP luminescence, 48 h; note: potency is the fitted concentration of half-maximal effect; % is set by controls: 0 for no effect and ±100 for the full control effect; nearly all actives have a fitted effect of over 55% in size
#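 Chicken DT40 Tdp1-/- cells complemented with human TDP1, 400 cells/well, exposed to compounds plus 20 nM camptothecin for at least 48 h at 37 C; viability read as ATP content by CellTiter-Glo luminescence.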
# IL1B secr inh = inhibitors of inflammasome signaling (IL-1 beta secretion); THP-1 LPS/ATP IL-1B secretion, AlphaLISA, 16 h; stronger effect = lower value; activity change, % at 57.5 µM; 360,000 compounds, 4.7% hits; AID 743279; in the data active = activity change below about -50%; inconclusive = mostly about -30% to -49%; note: % is set by controls: 0 for no effect and ±100 for the full control effect
#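 THP-1 cells pretreated 1 hr with compounds (up to 57.5 uM final), then stimulated with LPS (250 ng/mL final) plus ATP (1.25 mM final); secreted IL-1B measured by AlphaLISA after 16 hr, decreased signal indicating inhibition.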
# SW480 rerep = DNA re-replication induction in SW480 cells; Potency, µM (top dose mostly 46.1 µM), for the others: at the highest dose re-replication activation, actives largely listed as activators; 340,000 compounds, 1.8% hits; AID 624297; SW480 DNA re-replication, Hoechst DNA content imaging, 48 h; note: potency is the fitted concentration of half-maximal effect; % of control where 0% means no effect; nearly all actives have a fitted effect of over 55% in size
#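 Image-based read-out: total Hoechst fluorescence of nuclei (405 nm excitation, 500-530 nm emission), with hits raising the fraction of high-intensity nuclei. SW480 colon cells incubated 48 hr with compounds at 37 C.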
# DT40 TDP1 no CPT = qHTS for Inhibitors of human tyrosyl-DNA phosphodiesterase 1 (TDP1): qHTS in cells in absence of CPT. DT40 Tdp1-/- hTDP1 cells, no CPT, ATP luminescence, 48 h. Potency, µM (titrated, usually from 46.2 µM), for inactives: top-dose activity change, negative = growth inhibition, usual class: inhibitors. 420,000 compounds, 15% hits; note: potency is the fitted concentration of half-maximal effect; % is set by controls: 0 for no effect and ±100 for the full control effect; nearly all actives have a fitted effect of over 55% in size
#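 Compound effects on proliferation are scored in DT40 Tdp1-/-;hTDP1 cells in the absence of CPT. ATP levels (CellTiter-Glo luminescence) are recorded after a ≥48 hr, 37 °C incubation.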
# Chronic BCR inh = blocks chronic active B-cell receptor signaling; Potency, µM (titrated, usually from 46.1 µM), inactives show top-dose activity change, negative = inhibition, most hits filed as inhibitors; ABC-DLBCL IkBa-CBG/CBR reporter, luminescence ratio, 4 h; 340,000 compounds, 0.05% hits; AID 493014; active = well fitted inhibition curve with a large enough effect in the signal ratio, with a control signal flat, not every such curve was filed as active; inconclusive = small, poorly fitted or top-dose-only effect, or effect the other way, or a change in a side signal; the % refers to the signal ratio;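 note: potency is the fitted concentration of half-maximal effect; plate controls were basal doxycycline-induced cells for no effect and cells given 10 µM MG132 for full effect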
#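 Doxycycline induced both beetle luciferases in TMD8 lymphoma cells; IKK-driven degradation limits the IkappaBalpha-fused green signal, while red luminescence normalises for cell number and nonspecific effects. Compounds tested up to 46 uM, 4 hrs.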
# MCF10A rereplic = DNA re-replication induction in MCF 10a cells; MCF 10A DNA re-replication, Hoechst nuclear intensity, 48 h; Potency, µM (doses to about 46.1 µM), inactives show top-dose activity, positive = re-replication, usual class: activators; 350,000 compounds, 2.9% hits; note: potency is the fitted concentration of half-maximal effect; % of control where 0% means no effect; nearly all actives have a fitted effect of over 50% in size
# Starred values were filed as active, the others as inactive; i = inactive; ? = inconclusive; nt = no result shown; [ ] = dose if it differs, or a comment. Shown are actives, neighbours in structure and some others; about 19% of the full set was active somewhere. Unless noted, calls come from the whole dose curve; as a rule, active = well fitted curve in the direction sought with a large enough effect; inconclusive = small, poorly fitted or top-dose-only effect, or another doubt; inactive = no such curve, though single readings can be large; an effect the other way counts as inactive or inconclusive.
SMILES,DT40 TDP1 CPT,IL1B secr inh,SW480 rerep,DT40 TDP1 no CPT,Chronic BCR inh,MCF10A rereplic
CCc1ccc(/C=C2\SC(N3CCCC3)=NC2=O)cc1,0.5%,-60.4*,0.8%,?,1.6%,1.1%
O=C(CN1C(=O)/C(=C\c2cccc(Cl)c2)Sc2ccccc21)NCCCN1CCOCC1,23.1µM*,-5.8,?,23.1µM*,?,20.6µM*
CC1Nc2ccc(C(=O)NC3CCCCC3)cc2NC1=O (configuration not stated),-8.5%,64.3,-4.0%,-12.8%,10.3%,-1.8%
C/C(O)=C(/C#N)c1nc2ccccc2[nH]1,?,-13.6,2.4%,?,?,2.4%
Cc1cc(C)n2nc(-c3sccc3-n3cccc3)cc2n1,?,-19.9,-4.5%,?,-0.5%,15.7%
CCOC(=O)c1c(NC(=O)c2nn(CC)cc2Br)sc(C)c1C,16.4µM*,-21.8,12.2%,?,?,15.2%
COC(=O)c1ccc(C)c(NC(=O)Cc2coc3cc(OC)ccc23)c1,-14.0%,49.1,10.6%,?,-1.4%,21.6%
CC[C@]12c3[nH]c4ccccc4c3CCN1C(=O)C(CC(=O)NC/C=C(\C)CCC=C(C)C)C[C@@H]2C(=O)N1CCN(C(=O)c2ccco2)CC1 (some centres not stated),16.4µM*,-52.7*,?,?,?,?
CC(=O)c1ccc(NC(=O)C(C)Sc2nnc(-c3ccncc3)n2C2CC2)cc1 (configuration not stated),7.1%,1.3,-4.5%,-6.8%,0.2%,4.0%
Cn1c(=O)c2sccc2n2c(CCCC(=O)Nc3ccc(Oc4ccc(Cl)cc4)cc3)nnc12,?,nt,nt,18.4µM*,nt,nt
CC(=O)N1CCN(C(=O)COC(=O)COc2ccc(C#N)cc2)CC1,1.4%,-0.9,-67.9%,-1.0%,-0.1%,-6.7%
COc1ccc2ccccc2c1CN1CCN(C(=O)c2ccco2)CC1,18.4µM*,-52.1*,2.1%,14.6µM*,?,8.5%
CCOC(=O)c1ccc2nc(C)cc(Nc3ccc(OC(C)C)cc3)c2c1,23.1µM*,nt,nt,18.4µM*,nt,nt
COc1ccc(-c2cn3nc(N4CCC(C(=O)Nc5cccc(OC)c5)CC4)sc3n2)cc1,?,nt,nt,-24.6%,nt,nt
Cc1nc(-c2cccc(NC(=O)c3ccco3)c2)cs1,-17.2%,6.3,3.4%,-28.2%,4.2%,-1.0%
CN(CC(=O)Nc1ccc(F)cc1)C(=O)CN1C(=O)NC(CCc2ccccc2)C1=O (configuration not stated),11.6µM*,12.0,nt,25.9µM*,nt,nt
O[C@H]1CN(CC2CCCCC2)[C@@H](c2ccc(Cl)cc2)C[C@@H]1n1cc(C2CC2)nn1,?,-15.3,nt,?,nt,nt
COc1ccc(C=C2SC(=O)NC2=O)cc1OC,?,-4.6,-4.8%,16.4µM*,nt,13.7%
COc1ccccc1N1CCN(S(=O)(=O)c2c(C)nc3sccn3c2=O)CC1,5.9%,nt,nt,3.1%,nt,nt
COc1ccc(CCn2c(=N)c(C(=O)NCCN3CCOCC3)cc3c(=O)n4cccc(C)c4nc32)cc1OC,?,?,16.4µM*,?,-11.8%,?
CC(C)(C)c1ccc(S(=O)(=O)c2cnc(SCC(=O)Nc3ccc4c(c3)OCCO4)[nH]c2=O)cc1,-1.6%,nt,nt,2.7%,nt,nt
CCOc1ccc(S(=O)(=O)NCCc2csc3nc(-c4ccc(F)cc4)nn23)cc1,11.6µM*,nt,nt,6.51µM*,12.0%,nt
Cc1nn(CC(C)C)c2sc(C(=O)NC3CC(C)(C)NC(C)(C)C3)cc12,?,-11.8,?,?,?,20.9%
O=C(CC1CCCC1)NCCS(=O)(=O)N1CCN(c2ccccc2F)CC1,?,13.4,-5.7%,?,4.6%,-0.9%
Cc1cc(NC(=O)CSc2cc(Cl)ccc2Cl)n(-c2ccccc2)n1,-14.6%,-8.5,3.3%,-28.3%,-20.9%,8.1%
SMILES,DT40 TDP1 CPT,IL1B secr inh,SW480 rerep,DT40 TDP1 no CPT,Chronic BCR inh,MCF10A rereplic
CCCN1CCN(S(=O)(=O)c2c(C)[nH]c(C)c2C(=O)N2CCCCC2)CC1,-22.5%,3.5,-9.9%,0.1%,2.7%,?
Cc1sc(=NC(=O)c2ccco2)n(C)c1-c1ccccc1,?,?,-9.3%,?,-0.4%,3.8%
O=C(/C=C/c1ccc(Cl)cc1)c1ccc([N+](=O)[O-])o1,1.03µM*,?,?,0.651µM*,-13.8%,8.2µM*
O=C1O[C@@H]([C@@H](O)CO)[C@@H](O)[C@H]1O,nt,nt,-2.1%,nt,nt,-0.7%
O=C(COC(=O)Cn1cc(C(F)(F)F)ccc1=O)NCc1ccccc1,?,-7.7,-39.9%,?,?,-3.0%
CN(Cc1cnn(C)c1)S(=O)(=O)c1cccc([N+](=O)[O-])c1,0.2%,-0.1,-51.1%,-8.1%,6.8%,-20.2%
CSCCC(NC(=O)COc1ccccc1)C(=O)N1CCCCCC1 (configuration not stated),-24.0%,-23.6,-7.0%,?,8.1%,-0.2%
N#CC(c1ccc(F)cc1)c1ccc(C(=O)c2ccc(F)cc2)cc1 (configuration not stated),?,?,?,20.6µM*,0.9%,23.5%
CC(C)(C)OC(=O)N1CCC(c2c(C(=O)N3CCN(C(=O)c4ccco4)CC3)cnn2-c2ccc(F)cc2)CC1,-9.9%,4.6,5.6%,10.8%,-4.8%,-2.4%
Cc1onc(-c2ccccc2)c1C(=O)Nc1nnc(CC(C)(C)C)s1,-5.4%,55.6,-3.6%,1.8%,-16.2%,12.1%
CCCCn1c(CN2CCN(C(=O)OCC)CC2)nc2c1c(=O)n(C)c(=O)n2C,11.6µM*,45.2,-6.6%,9.2µM*,?,8.1%
Clc1ccccc1-c1nc(Nc2ccccc2)nc2ccc(Br)cc12,?,nt,nt,18.4µM*,nt,nt
Cn1cccc1C(=O)NC(=O)COC(=O)c1ccc(S(C)(=O)=O)c([N+](=O)[O-])c1,3.98µM*,-95.4*,16.4µM*,4.47µM*,?,5.8µM*
CCCCCCN1C2=NCCCN2c2ccccc21,18.4µM*,-21.7,12.6%,16.4µM*,-0.8%,-2.7%
NS(=O)(=O)c1ccc(N/N=C/c2cn(-c3ccccc3)nc2-c2cccs2)cc1,5.17µM*,-60.7*,?,2.91µM*,?,13µM*
C=CCn1c(SCc2c(C)noc2C)nc2sc3c(c2c1=O)CCCC3,18.4µM*,-20.6,?,?,?,9.2µM*
Cc1ccc(-n2nc(C(=O)N3CCN(c4ccccc4F)CC3)c3c4ccccc4n(C)c3c2=O)cc1,-26.8%,nt,nt,-6.2%,nt,nt
Cc1cccc(C(=O)Nc2ccc(N3CC=C(c4ccccc4C)CC3)c(C(=O)O)c2)c1,?,nt,nt,?,-16.3%,nt
Nc1nc2c(ncn2C2C[C@H](O)[C@@H](CO)O2)c(=O)[nH]1 (some centres not stated),10.3µM*,10.2,-0.2%,6.51µM*,?,2.0%
